Values without a mark were called inactive. The source made the active and inactive calls. Calls come from the whole dose curve; as a rule, active = well fitted curve in the direction sought with a large enough effect in the repeat runs; inconclusive = weak or mixed curves; inactive = flat fitted curve, though single readings scatter.
Experiment: qHTS assay to test for compound auto fluorescence at 535 nm (green) in HEK293 cells (AID 720680)
Settings: green autofluorescence 485/535 nm; series mostly up to 91.3 µM
Description: U.S. Tox21 Program National Center for Advancing Translational Sciences [NCATS] NIH Chemical Genomics Center [NCGC] U.S. Environmental Protection Agency [EPA] National Institutes of Environmental Health Sciences [NIEHS] National Toxicology Program [NTP] U.S. Food and Drug Administration [FDA] Tox21 Assay Overview: Compound auto fluorescence often interferes with screening of the compound library against various biological targets and signaling pathways. Some of these compounds may have fluorophoric properties. Such properties may interfere with the assay outputs resulting in false positives and/or negatives. To decrease such complications and ensure the compound activities are relevant in terms of biological response, the Tox21 10K compound library was screened for auto fluorescence. From the fluorophores used as reporter signals in our screening assays, the auto fluorescence equivalencies of compounds against three fluorophores have been evaluated: Triamterene, Fluorescein and Rose Bengal sodium for blue, green and red fluorescence, respectively. The fluorescence intensities were measured using Excitation/Emission wavelengths at 405/460nm, 485/535nm and 540/590nm for blue, green and red labels, respectively. This assay includes the green fluorescence data.
Tox21 Assay Protocol Summary: 2,000 HEK293 cells in 5 uL of culture medium containing 10% dialyzed FBS per well were dispensed into black wall/clear bottom 1536-well plates using a Multidrop Combi Dispenser (Thermo Scientific). The assay plates were incubated for 4-5 hr at 37C to allow cell attachment to the well bottom, followed by the transfer of 23 nL compound or DMSO vehicle by a pintool work station (Kalypsys, San Diego, CA). After the assay plates were incubated overnight at 37C and 5% CO2, fluorescence intensities in the assay plates were measured by an Envision (PerkinElmer, Shelton, CT) plate reader using three labels for measuring blue, green and red fluorescence at […] 460, 535 and 590nm respectively.
% is set by controls: 0 for no effect and ±100 for the full control effect.

SMILES	outcome	fluorescence, % of fluorescein
Cc1cc([N+](=O)[O-])ccc1N	inactive	
COC(OC)OC	inactive	
O=C1OC(=O)c2c(Br)c(Br)c(Br)c(Br)c21	inactive	
O=C(O)CNC(=O)c1ccccc1I	inactive	
O=C1c2ccccc2C(=O)c2c(O)ccc(O)c21	inactive	
CCOC(=O)c1ccc(NC(=O)CN2CCCCC2)cc1	inactive	
Cc1ccc(N(CCO)CCO)cc1	inactive	
CN(C)CC/C=C1\c2ccccc2Sc2ccc(Cl)cc21	inactive	
O=c1[nH][nH]c(=O)c2cc([N+](=O)[O-])ccc12	inactive	
O=C(O)c1cc(Cl)cc(Cl)c1O	inactive	
O=C(/C=C/c1ccc([N+](=O)[O-])cc1)c1ccccc1	inactive	
Cc1ccc(S(=O)(=O)NC(=O)NC2CCCCC2)cc1	inactive	
CCNc1nc(N)nc(Cl)n1	inactive	
CC(C)N=C=NC(C)C	inactive	
O=C1[C@@H]2[C@H]3CC[C@H](C3)[C@@H]2C(=O)N1CCCCN1CCN(c2ncccn2)CC1	inactive	
OCC(CO)n1cnc(-c2ccc(F)cc2)c1-c1ccnc(Oc2ccccc2)n1	inactive	
O=C(NC(Cc1cc(=O)[nH]c2ccccc12)C(=O)O)c1ccc(Cl)cc1 (stereo not given)	inactive	
CCSC(=O)N(CC)CC	inactive	
COC(=O)c1sccc1S(N)(=O)=O	inactive	
C=CC(=O)NC(C)C	inactive	

SMILES	outcome	fluorescence, % of fluorescein
CCCCCCCCCCCCCCN(C)C		0.0258% [at 18.6 µM]
COc1cc(S(=O)(=O)Nc2ccccc2)c(OC)cc1N	inactive	
CC1C(C)(C)C2=C(C(=O)CCC2)C1(C)C (stereo not given)	inactive	
CCc1ccc(C)cc1	inactive	
CC(C)C(=O)OCCOc1ccccc1	inactive	
Cc1cccc(C)c1NC(=O)c1cc(S(N)(=O)=O)c(Cl)cc1O	inactive	
COc1cc(C(C)=O)ccc1OCCCN1CCC(c2noc3cc(F)ccc23)CC1	inactive	
FC(F)(F)C(F)(F)C(F)(F)C(F)(F)CCI	inactive	
CC(=O)OC(C)C[N+](C)(C)C (stereo not given)		-0.0571% [at 18.6 µM]
CC(C)C(O)C(C)(C)CO (stereo not given)	inactive	
Nc1ccc(NC(=O)c2ccc(N)cc2)cc1	inactive	
C1CCCCC1	inactive	
COC(C)(C)OC	inactive	
CC(C)(C)C1(CCc2ccc(Cl)cc2)CO1 (stereo not given)	inactive	
CSSc1ccoc1C	inactive	
CC(C)(C(=O)c1cccnc1)c1cccnc1		0.0635% [at 18.6 µM]
O=C(Oc1ccccc1)c1ccc2ccccc2c1O	inactive	
CCC(Cl)CC(Cl)C(Cl)C(Cl)C(Cl)C(C)Cl (stereo not given)		0.0197% [at 13.4 µM]
[Cl][Nd]([Cl])[Cl]	inactive	
CCCCOC(=O)CCCCC(=O)OCCCC	inactive	

From PubChem BioAssay (Tox21)
